FMDV inh: foot and mouth disease virus antiviral activity; Potency, µM (titrated, usually from 57.9 µM), most hits filed as inhibitors; FMDV antiviral cell-based qHTS; actives 1.2% (n = 410,000); calls by dose curve; tested in HEK293T cells; also: read-out not given here; nearly all actives have a fitted effect of over 45% in size
Marburg entry inh: inhibitors of Marburg virus binding or cell entry | Marburg virus pseudotyped entry inhibition, cell reporter | Potency, µM (highest dose often 37.8 µM), usual class: inhibitors | actives 1.8% (n = 300,000) | AID 540276; calls by dose curve; tested in HEK293 cells
HCV inhibitor: HCV inhibition; Huh7.5.1 HCVcc-Cre infection, luciferase reporter, 44 h; Potency, µM (top dose mostly 41.8 µM), hits mostly inhibitors; actives 3.4% (n = 340,000); AID 651820; active = well fitted inhibition curve with a large enough effect; inconclusive = small, poorly fitted or top-dose-only effect, or another doubt; inactive = no such curve, though single readings can be large or run the other way
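After 44 h co-culture of compound, cells and HCVcc-Cre (~0.5 moi), substrate is added for 15 min at room temperature and luciferase measured over 15 sec. Cells were seeded at 1,000/well and pre-cultured 4 h.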
HCMV antiviral: human cytomegalovirus inhibition; HFF cells, HCMV-luciferase reporter, 72 h; active compounds read low; activity change, negative = inhibition, % at 57.5 µM; actives 4.5% (n = 410,000); AID 1259415; in the data active = activity change below about -60%; inconclusive = no clear call, values can overlap the other calls; inactive = above about -39%
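Compounds were evaluated in HFFs infected with an HCMV luciferase reporter virus (MOI 1 PFU/cell). Luciferase in lysates collected 72 h post infection served as the replication measure.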
LASV entry inh: Lassa virus entry inhibition; Lassa virus pseudotype entry inhibition, cell reporter; Potency, µM (doses to about 37.9 µM), usual class: inhibitors; actives 1.2% (n = 300,000); AID 540256; calls by dose curve; tested in HEK293 cells; also: nearly all actives have a fitted effect of over 50% in size
Each line names hits and unclear results; the compound was inactive in the other large screens. Hits are enriched below; roughly 7.9% of the tested compounds scored in any of these assays.

CC(C)(C)OC(=O)N/N=C/c1cc(N=Nc2ccccc2)ccc1O	FMDV inh inconclusive, Marburg entry inh inconclusive, HCV inhibitor 31.6µM, LASV entry inh inconclusive
Cc1ccc(Oc2cnc3ccccc3n2)cc1	HCMV antiviral inconclusive, LASV entry inh inconclusive
C=CCN(c1ccccc1)S(=O)(=O)c1cccc(C(=O)N2CC(C)CC(C)C2)c1 (stereo not given)	Marburg entry inh inconclusive, HCV inhibitor 7.1µM, HCMV antiviral -85, LASV entry inh inconclusive
COc1cc2c(cc1NC(=O)CN(C)Cc1cccc(OC)c1OC)oc1ccccc12	Marburg entry inh inconclusive, HCV inhibitor 3.55µM
CCn1c(=O)c2cc(C(=O)N(C)c3ccccc3F)sc2c2ccccc21	HCV inhibitor 1µM, HCMV antiviral inconclusive
N#C/C(=C/c1cn(-c2ccccc2)nc1-c1cccc(OCc2ccc(F)cc2)c1)C(=O)NCCCn1ccnc1	Marburg entry inh inconclusive, HCV inhibitor 5.62µM, LASV entry inh inconclusive
CCOc1ccc2nc(NC(=O)c3ccccc3)sc2c1	FMDV inh inconclusive (no result: Marburg entry inh, HCV inhibitor)
CCCS(=O)(=O)Nc1ccc(Nc2c3ccccc3nc3ccccc23)c(OC)c1	Marburg entry inh inconclusive, HCV inhibitor inconclusive, HCMV antiviral -76.1, LASV entry inh 0.708µM
Cc1ccccc1-c1nc(CS(=O)(=O)CC(=O)NCCCN2CC(C)CC(C)C2)c(C)o1 (stereo not given)	HCV inhibitor inconclusive (no result: Marburg entry inh, LASV entry inh)
CCN(CC)CCc1c(C)[nH]c(C(=O)OCc2ccccc2)c1C	Marburg entry inh 25.9µM, HCV inhibitor inconclusive
CCc1cc(C(=O)N2CCc3c([nH]c4ccccc34)C2c2ccc(OC)cc2F)no1 (stereo not given)	Marburg entry inh 0.89µM, HCV inhibitor inconclusive, HCMV antiviral -64, LASV entry inh inconclusive
CC(=O)C(=Cc1cccc(C#N)c1)C(=O)c1ccccc1	FMDV inh 12.6µM, HCMV antiviral inconclusive (no result: Marburg entry inh, HCV inhibitor, LASV entry inh)
O=C(CSc1ccc2c(c1)OCCO2)Nc1ccc(Br)cn1	HCV inhibitor inconclusive
CCOC(=O)c1c(C)oc2nc(C)nc(NCCc3ccc(OCC)c(OCC)c3)c12	LASV entry inh inconclusive (no result: Marburg entry inh, HCV inhibitor)
Cc1cc(C)cc(NC(=O)C2CCN(S(=O)(=O)c3c(C)noc3/C=C/c3ccco3)CC2)c1	none (no result: HCV inhibitor)
COc1ccccc1N(C(=O)c1ccco1)C(C(=O)NC1CCCC1)c1cccs1 (stereo not given)	none
COc1cccc(C(=O)Nc2cc(-c3cn4cccnc4n3)ccc2C)c1OC	none (no result: Marburg entry inh, HCV inhibitor)
C[C@@]12C(=O)N(c3cccc(Cl)c3)C(=O)N1[C@@H]1c3ccccc3OC[C@@H]1[C@H]2c1ccccc1	HCV inhibitor inconclusive (no result: Marburg entry inh, LASV entry inh)
COc1ccc(Nc2nnc(SC(C(=O)Nc3cc(C)ccc3C)c3ccccc3)s2)cc1 (stereo not given)	Marburg entry inh inconclusive, HCV inhibitor inconclusive, HCMV antiviral -100, LASV entry inh inconclusive
Cc1ccc(O)c(NC(=O)C2=CC(c3ccco3)=NS(=O)(=O)N2C)c1	none
O=C(CN(CC1CCCO1)C(=O)c1nsc(Cl)c1Cl)NC1CCCC1 (stereo not given)	HCMV antiviral -66
CCOc1ccc(NS(=O)(=O)c2ccc(NC(=S)NC(C)=O)cc2)cc1	HCV inhibitor inconclusive, HCMV antiviral -62.2, LASV entry inh inconclusive
Cc1ccc(NC(=O)Nc2ccc3c(c2)nc(C)n3C)cc1	Marburg entry inh 11µM, HCV inhibitor inconclusive, LASV entry inh inconclusive
Cc1ccc([N+](=O)[O-])cc1S(=O)(=O)NCCc1c(C)[nH]c2ccccc12	none
CC1CCN(S(=O)(=O)c2cn(CC(=O)N3CCN(c4cccc(C(F)(F)F)c4)CC3)cn2)CC1	FMDV inh inconclusive, HCV inhibitor 11.2µM (no result: Marburg entry inh, HCMV antiviral, LASV entry inh)
Cc1cc(-c2ccc(C)c(S(=O)(=O)N3CCN(c4ccc([N+](=O)[O-])cc4)CC3)c2)on1	Marburg entry inh inconclusive, HCV inhibitor inconclusive, HCMV antiviral -73.0, LASV entry inh inconclusive
CN(Cc1ccccc1)c1nc(CN2CCOCC2)nc2scc(-c3ccccc3)c12	FMDV inh inconclusive
CN(C)c1ccc(CNC(=O)CN2C(=O)c3cccnc3Oc3ccc(Cl)cc32)cc1	none (no result: Marburg entry inh, HCV inhibitor)
O=C(O)c1ccc(-c2nc(-c3ccccc3)c(-c3cccs3)[nH]2)cc1	none
Cc1ccc(-c2nc(NC(=O)CSc3ncnc4sc5c(c34)CCC(C)C5)ns2)cc1 (stereo not given)	none (no result: HCV inhibitor)
O=C(N/N=C/c1ccc(O)cc1)c1cc(-c2ccccc2)nc2ccccc12	HCMV antiviral -76 (no result: Marburg entry inh, LASV entry inh)
NS(=O)(=O)c1ccc(CCNCc2cc(Br)ccc2OCc2ccccc2)cc1	FMDV inh inconclusive, Marburg entry inh inconclusive, HCV inhibitor 11.2µM, HCMV antiviral -66.2, LASV entry inh inconclusive
CCc1c(C)sc(NC(=O)c2cc3nc(-c4ccc(OC)cc4)cc(C(F)(F)F)n3n2)c1C(=O)OC	none (no result: Marburg entry inh, HCV inhibitor)
CCOC(=O)CN1C(=O)[C@]2(OCCC=C[C@@H]2C)c2ccccc21	none (no result: FMDV inh, HCV inhibitor, HCMV antiviral, LASV entry inh)
CCOc1ccc(/C=N/NC(=O)c2cc(-c3ccccc3)nc3ccccc23)cc1O	FMDV inh inconclusive (no result: LASV entry inh)
CCOc1ccc(/C=C2\SC(=S)N(CCCC(=O)NCCCN3CCOCC3)C2=O)cc1	FMDV inh 11.2µM, Marburg entry inh inconclusive, HCMV antiviral -95.0, LASV entry inh inconclusive
O=C(C(c1ccccc1)c1ccccc1)N1CCCc2ccccc21	Marburg entry inh 14.1µM
COc1ccc(Cl)cc1NC(=O)CSc1nc(-c2ccco2)cc(C(F)(F)F)n1	Marburg entry inh inconclusive, HCMV antiviral inconclusive (no result: HCV inhibitor)
CCCSCCCNC(=O)CN1C(=O)COc2ccc(S(=O)(=O)N3CCCCCC3)cc21	none (no result: HCV inhibitor)
Cc1ccc(Cn2ccnc2SCC(=O)Nc2nnc(C)s2)cc1	none (no result: Marburg entry inh, HCV inhibitor)
COC(=O)[C@H]1[C@H](CO)[C@H]2Cn3c(ccc(Br)c3=O)[C@H]2N1Cc1ccc2c(c1)OCO2	none (no result: FMDV inh, Marburg entry inh, HCV inhibitor, LASV entry inh)
CCCCN(CC)CCNC(=O)CCn1cnc2onc(-c3ccc(F)cc3)c2c1=O	none (no result: Marburg entry inh, HCV inhibitor)
O=C(CCCN1C(=O)/C(=C/c2ccccc2)SC1=S)N1CCOCC1	HCMV antiviral -97.4 (no result: LASV entry inh)
O=c1c2c(nc3c(-c4cccc(Br)c4)c[nH]n13)CCCC2	HCV inhibitor 6.31µM, HCMV antiviral -102.1
CCCC(C)NC(=S)NC(=O)c1cc(S(=O)(=O)N2CCOCC2)ccc1C (stereo not given)	FMDV inh inconclusive, Marburg entry inh inconclusive, HCV inhibitor inconclusive, HCMV antiviral -70.3
CCN(CC)c1cc(C)c2cc(NC(=O)c3ccccc3Cl)ccc2n1	Marburg entry inh inconclusive, HCMV antiviral inconclusive (no result: HCV inhibitor)
Cc1[nH]cnc1C(=O)N/N=C/c1ccc([N+](=O)[O-])s1	Marburg entry inh inconclusive, HCV inhibitor inconclusive, HCMV antiviral -90
CN1C(=O)/C(=C/c2cccn2-c2ccc3ccccc3c2)C(=O)NC1=S	FMDV inh 28.2µM, Marburg entry inh inconclusive, HCMV antiviral -105.0, LASV entry inh inconclusive
COC(=O)[C@]1(C#N)[C@H](C)C(=O)N(C(C)C)[C@@H]1c1ccc(OC)cc1	none (no result: FMDV inh, Marburg entry inh, HCV inhibitor, LASV entry inh)
Cc1ccccc1C(=O)O/N=C(\N)c1ccccc1	FMDV inh 11.2µM, Marburg entry inh inconclusive, HCV inhibitor inconclusive, LASV entry inh inconclusive
NC(=O)c1ccc(NC(=O)c2ccc(CN3CCOCC3)cc2)cc1	none
COc1ccc(C)cc1NC(=O)CCC(=O)Nc1ccc2nc(N3CCN(C)CC3)cc(C)c2c1	Marburg entry inh inconclusive, HCV inhibitor 10µM (no result: HCMV antiviral)
